In the supplement of paper PMC7184167:
Structures can show the parent of a compound that is named as a salt.

System: replication-induced senescent mouse newborn dermal fibroblasts (NBF)
Assay: relative cell viability of senescent cells (fraction); higher = less killing of senescent cells
Settings: 1 µM; 3 days
Protocol: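 Replication-induced senescent newborn mouse skin fibroblasts (NBFs) in 24-well plates were treated with a Selleck FDA-approved drug library at 1 µM for 3 days.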

Point of comparison: `CCCc1nc2c(C)cc(-c3nc4ccccc4n3C)cc2n1Cc1ccc(-c2ccccc2C(=O)O)cc1` [Telmisartan], relative cell viability 1.15. Against it:
- CC(C)c1cc(C(=O)N2Cc3ccc(CN4CCN(C)CC4)cc3C2)c(O)cc1O — lower, 0.0951
- COCCc1ccc(OCC(O)CNC(C)C)cc1 (centres undefined) [Metoprolol Tartrate] — lower, 1.1
- C=CCNC1=C2C[C@@H](C)C[C@H](OC)[C@H](O)[C@@H](C)/C=C(\C)[C@H](OC(N)=O)[C@@H](OC)/C=C\C=C(/C)C(=O)NC(=CC1=O)C2=O [Tanespimycin (17-AAG)] — lower, 0.966
- CC(C)c1nc(CN(C)C(=O)N[C@H](C(=O)N[C@@H](Cc2ccccc2)C[C@H](O)[C@H](Cc2ccccc2)NC(=O)OCc2cncs2)C(C)C)cs1 [Ritonavir] — the same, 1.15
- O=C(O)/C=C/c1ccc(Cn2ccnc2)cc1 [Ozagrel] — lower, 1.02
- C#C[C@]1(O)CC[C@H]2[C@@H]3CCC4=CC(=O)CC[C@@H]4[C@H]3CC[C@@]21CC [Levonorgestrel] — lower, 0.996
- COc1ccc([C@@H]2Sc3ccccc3N(CCN(C)C)C(=O)[C@@H]2OC(C)=O)cc1 [Diltiazem HCl] — lower, 1.09
- CC1(C)O[C@@H]2C[C@H]3[C@@H]4CCC5=CC(=O)C=C[C@]5(C)[C@H]4[C@@H](O)C[C@]3(C)[C@]2(C(=O)CO)O1 [Desonide] — lower, 1.14
- C[C@]12C=CC(=O)C=C1CC[C@@H]1[C@@H]2C(=O)C[C@@]2(C)[C@H]1CC[C@]2(O)C(=O)CO [Prednisone] — lower, 0.875
- OCCN(CCO)c1nc(N2CCCCC2)c2nc(N(CCO)CCO)nc(N3CCCCC3)c2n1 [Dipyridamole] — lower, 1
- Cc1cc(Nc2cc(N3CCN(C)CC3)nc(Sc3ccc(NC(=O)C4CC4)cc3)n2)n[nH]1 [Tozasertib (VX-680, MK-0457)] — lower, 0.364
- C[C@@H](O[C@H]1OCCN(Cc2n[nH]c(=O)[nH]2)[C@H]1c1ccc(F)cc1)c1cc(C(F)(F)F)cc(C(F)(F)F)c1 [Aprepitant] — lower, 1.08
- OCCOCCN1CCN(C2=Nc3ccccc3Sc3ccccc32)CC1 [Quetiapine Fumarate] — lower, 1.13
- COC(=O)N[C@H](C(=O)N[C@@H](Cc1ccccc1)[C@@H](O)CN(Cc1ccc(-c2ccccn2)cc1)NC(=O)[C@@H](NC(=O)OC)C(C)(C)C)C(C)(C)C [Atazanavir Sulfate] — lower, 0.988
- CC[C@H]1OC(=O)[C@H](C)[C@@H](O[C@H]2C[C@@](C)(OC)[C@@H](O)[C@H](C)O2)[C@H](C)[C@@H](O[C@@H]2O[C@H](C)C[C@H](N(C)C)[C@H]2O)[C@](C)(O)C[C@@H](C)C(=O)[C@H](C)[C@@H](O)[C@]1(C)O [Erythromycin] — lower, 0.796
- Nc1ccccc1NC(=O)c1ccc(CNC(=O)OCc2cccnc2)cc1 [Entinostat (MS-275)] — lower, 0.536
- O=C(O)c1cccnc1 [Nicotinic Acid] — lower, 0.937
- C[N+]1(C)[C@@H]2C[C@@H](OC(=O)C(O)(c3cccs3)c3cccs3)C[C@H]1[C@@H]1O[C@@H]12 [Tiotropium Bromide hydrate] — lower, 1.07
- O=C(CCCCCCC(=O)Nc1ccccc1)NO [Vorinostat (SAHA, MK0683)] — lower, 0.75
- COc1ccc(CC2c3cc(OC)c(OC)cc3CC[N+]2(C)CCC(=O)OCCCCCOC(=O)CC[N+]2(C)CCc3cc(OC)c(OC)cc3C2Cc2ccc(OC)c(OC)c2)cc1OC (centres undefined) [Atracurium Besylate] — lower, 1.07
- CN(C)c1cc(NC(=O)CNC(C)(C)C)c(O)c2c1CC1CC3C(N(C)C)C(=O)C(C(N)=O)=C(O)C3(O)C(=O)C1=C2O (centres undefined) [Tigecycline] — lower, 0.694
- COc1ccc(-n2nc(C(N)=O)c3c2C(=O)N(c2ccc(N4CCCCC4=O)cc2)CC3)cc1 [Apixaban] — lower, 0.89
- COc1ccc2[nH]cc(CCNC(C)=O)c2c1 [Melatonin] — lower, 1.05
- O=C(c1ccccc1)c1ccc2n1CCC2C(=O)O (centres undefined) [Ketorolac] — lower, 0.977
- COc1cc2/c(=N/c3ccc(Br)cc3F)nc[nH]c2cc1OCC1CCN(C)CC1 [Vandetanib (ZD6474)] — lower, 0.464
- Cc1ccc(C(=O)N(CCCN)[C@@H](c2nc3cc(Cl)ccc3c(=O)n2Cc2ccccc2)C(C)C)cc1 — lower, 1.13
- COC(=O)Nc1nc2cc([S+]([O-])c3ccccc3)ccc2[nH]1 (centres undefined) [Oxfendazole] — lower, 1.04
- CN(C)CCOC(c1ccccc1)c1ccccc1 [Diphenhydramine HCl] — lower, 1.14
